RECQ1 inh – inhibitors of human RECQ1 DNA helicase. P46063. Potency, µM (top dose mostly 57.3 µM), without a hit: at the highest dose activity, negative = inhibition, most hits filed as inhibitors. RECQ1 DNA unwinding, red fluorescence kinetic read. 240,000 tested, 0.54% active;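 also: plate controls were vehicle for no effect and no enzyme for full effect; nearly all actives have a fitted effect of over 30% in size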
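RECQ1T1 50 nM; forked duplex (20 bp + 30-nt ss tails) 200 nM, ATP 2 mM final; pH 8.0, 2 mM MgCl2, 2.5 ug/ml poly(dI-dC); 15 min compound preincubation; discontinuous kinetic read over 2 h at RT.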
APE1 inh – blocks human APE1 abasic DNA cleavage; recombinant APE1, TAMRA/BHQ-2 abasic DNA cleavage fluorescence; P27695; 350,000 tested, 0.35% active; Potency, µM (top dose mostly 65.8 µM), for the others: at the highest dose activity change, negative = inhibition, usual class: inhibitors;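 also: plate controls were vehicle for no effect and reference inhibitor for full effect; nearly all actives have a fitted effect of over 55% in size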
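APE1 at 0.75 nM final was preincubated with compound 15 min at room temperature, then 50 nM double-stranded THF abasic-site substrate (5'-TAMRA/3'-BHQ-2) was added. Fluorescence (ex 525/em 598 nm) was read kinetically; third-minus-first read gave activity.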
WRN helicase inh-1 – inhibitors of human WRN helicase. WRN helicase unwinding, fluorescent forked duplex, kinetic. AID 651768. Q14191. Potency, µM (doses to about 114 µM), for the others: at the top dose activity change, negative = inhibition, usual class: inhibitors. 360,000 tested, 0.46% active; also: % is scaled to controls: 0 for no effect and ±100 for the full control effect; nearly all actives have a fitted effect of over 55% in size
Target sequence (Q14191 whole entry, looked up): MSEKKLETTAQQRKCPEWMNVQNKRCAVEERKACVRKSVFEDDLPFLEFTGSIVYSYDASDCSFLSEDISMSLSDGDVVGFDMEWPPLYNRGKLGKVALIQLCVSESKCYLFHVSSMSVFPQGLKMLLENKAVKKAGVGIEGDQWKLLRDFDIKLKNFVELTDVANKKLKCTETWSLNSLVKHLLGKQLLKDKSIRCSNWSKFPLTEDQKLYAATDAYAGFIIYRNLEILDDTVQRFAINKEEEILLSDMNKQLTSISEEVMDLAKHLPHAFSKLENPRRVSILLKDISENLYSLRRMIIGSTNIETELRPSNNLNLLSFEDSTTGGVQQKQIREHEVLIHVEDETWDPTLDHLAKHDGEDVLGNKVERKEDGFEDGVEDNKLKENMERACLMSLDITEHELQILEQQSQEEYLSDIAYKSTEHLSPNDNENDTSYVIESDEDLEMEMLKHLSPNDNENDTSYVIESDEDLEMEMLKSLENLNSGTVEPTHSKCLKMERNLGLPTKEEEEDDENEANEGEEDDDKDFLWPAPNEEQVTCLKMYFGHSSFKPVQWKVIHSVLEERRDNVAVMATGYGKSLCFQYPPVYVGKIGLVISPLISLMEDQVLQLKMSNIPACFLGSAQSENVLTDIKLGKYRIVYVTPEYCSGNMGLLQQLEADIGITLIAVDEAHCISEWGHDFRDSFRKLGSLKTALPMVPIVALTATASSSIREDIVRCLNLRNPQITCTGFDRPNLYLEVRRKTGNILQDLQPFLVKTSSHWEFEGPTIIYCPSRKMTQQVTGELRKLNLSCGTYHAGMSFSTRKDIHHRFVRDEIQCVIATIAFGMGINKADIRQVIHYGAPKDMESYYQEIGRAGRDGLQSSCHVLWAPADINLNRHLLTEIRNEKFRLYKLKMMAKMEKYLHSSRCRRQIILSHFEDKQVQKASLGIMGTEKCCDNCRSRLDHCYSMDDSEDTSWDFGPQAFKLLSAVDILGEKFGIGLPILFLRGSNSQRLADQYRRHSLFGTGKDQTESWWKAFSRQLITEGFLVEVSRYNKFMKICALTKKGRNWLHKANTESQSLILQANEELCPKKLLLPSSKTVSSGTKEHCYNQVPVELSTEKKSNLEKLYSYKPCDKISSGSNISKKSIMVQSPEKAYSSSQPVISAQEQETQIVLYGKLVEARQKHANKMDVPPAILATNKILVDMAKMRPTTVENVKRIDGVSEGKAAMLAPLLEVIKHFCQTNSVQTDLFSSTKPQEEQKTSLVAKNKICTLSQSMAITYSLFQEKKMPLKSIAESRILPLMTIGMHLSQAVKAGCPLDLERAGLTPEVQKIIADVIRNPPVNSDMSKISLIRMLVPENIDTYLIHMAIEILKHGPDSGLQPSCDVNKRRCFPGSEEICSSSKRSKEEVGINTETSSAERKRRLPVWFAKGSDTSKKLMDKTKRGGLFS
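Kinetic fluorescence helicase assay: unwinding of a quenched forked DNA duplex (100 nM final) with 2 mM ATP final raises red fluorescence (525/598 nm). Compounds sat 15 min at room temperature with 20 nM WRN beforehand.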
BLM helicase inh-1 – Bloom syndrome helicase (human) inhibition; Potency, µM (series often up to 56.1 µM), for inactives: at the highest dose activity change, negative = inhibition, actives largely listed as inhibitors; recombinant BLM DNA unwinding, fluorescence dequenching; 350,000 tested, 0.2% active; P54132;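 also: plate controls were vehicle for no effect and no enzyme for full effect; nearly all actives have a fitted effect of over 35% in size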
FEN1 inh-1 – blocks human flap endonuclease 1 | Potency, µM (highest dose often 114 µM), for inactives: top-dose activity change, negative = inhibition, usual class: inhibitors | P39748 | 390,000 tested, 0.35% active | Recombinant FEN1 flap cleavage, fluorescence, 15 min; also: % is scaled to controls: 0 for no effect and ±100 for the full control effect; nearly all actives have a fitted effect of over 65% in size
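Steps: FEN1 (10 nM) dispensed; compound added by pin tool; 15 min at room temperature; substrate added to 50 nM final; reads at 0 min and 15 min; data normalized and fitted (four-parameter Hill).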
FEN1 inh-2 – confirmation of human FEN1 inhibitors; shares compounds with FEN1 inh-1; FEN1 flap cleavage, TAMRA/BHQ2 fluorogenic DNA substrate; Potency, µM, most hits filed as inhibitors; 880 tested, 79% active; AID 720498; also: nearly all actives have a fitted effect of over 60% in size
WRN helicase inh-2 – WRN helicase inhibition, cherry-pick retest; shares compounds with WRN helicase inh-1; WRN helicase DNA unwinding, fluorescence kinetic; Potency, µM (series often up to 57.1 µM), for the others: top-dose activity, negative = inhibition, most hits filed as inhibitors; 610 tested, 63% active; also: nearly all actives have a fitted effect of over 65% in size
TO DNA binding – binds DNA, flagged in WRN inhibitor counterscreen; shares compounds with WRN helicase inh-1; thiazole orange DNA binding displacement, fluorescence; Potency, µM (titrated, usually from 57.1 µM), inactives show top-dose activity change, negative = inhibition, hits mostly inhibitors; 610 tested, 10% active; AID 720499;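 also: drop in dye fluorescence marks compound binding to DNA; % is scaled to controls: 0 for no effect and ±100 for the full control effect; nearly all actives have a fitted effect of over 60% in size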
BLM helicase inh-2 – counter-screen for WRN helicase inhibitors: human BLM helicase inhibition | shares compounds with WRN helicase inh-1 | Recombinant BLM helicase DNA unwinding, red fluorescence | Potency, µM (top dose mostly 57.1 µM), for the others: at the highest dose activity change, negative = inhibition, actives largely listed as inhibitors | 610 tested, 60% active | AID 720503; also: nearly all actives have a fitted effect of over 60% in size
* hit, by the source's call; i = inactive; ? = inconclusive; / = no result given; [ ] = dose if it differs, or a comment. In the library only some 0.87% were active in any assay of this set; here they are far more common. Calls follow the shape of the dose curve; as a rule, active = well fitted curve in the direction sought with a large enough effect; inconclusive = small, poorly fitted or top-dose-only effect, or another doubt; inactive = no such curve, though single readings can be large; an effect the other way counts as inactive or inconclusive. Potency is read from the fitted curve at half-maximal effect.

SMILES | RECQ1 inh | APE1 inh | WRN helicase inh-1 | BLM helicase inh-1 | FEN1 inh-1 | WRN helicase inh-2 | TO DNA binding | BLM helicase inh-2 | others
Oc1ccc(C2=Nn3c(nnc3-c3ccco3)SC2)cc1O | 3.0% | -1.5% | 11.2µM* | ? | 50.1µM* | 15.2µM* | -23.9% | 17.1µM* | FEN1 inh-2=42.6*
Nc1nc2c(c(=O)[nH]1)N(C=O)C(CNc1ccc(C(=O)N[C@@H](CCC(=O)O)C(=O)O)cc1)CN2 (some centres undefined) | / | 11.2%[21 µM] | / | / | / | / | / | /
Cc1ccc(N2NC(=O)/C(=C/c3ccc(-c4ccc(Cl)c(C(=O)O)c4)o3)C2=O)cc1C | i | -10.4% | -18.9%[11.6 µM] | -4.2% | -1.1% | / | / | /
Cc1ccc2c(c1)c(/C=C/c1cc[n+](C)cc1)c(C)n2C | / | -18.8% | 39.8µM* | 31.5% | ? | 21.5µM* | i | -19.1% | FEN1 inh-2=33.8*
Cc1ccc(Cl)cc1NC(=O)Cn1cc(S(=O)(=O)Cc2ccccc2Cl)c2ccccc21 | / | / | / | -6.0% | 6.4% | / | / | /
COc1cccc(-c2nc(N3CCN(C)CC3)c3ccccc3n2)c1O | -15.7% | ? | -13.6%[11.6 µM] | 115.4% | 50.1µM* | / | / | / | FEN1 inh-2=37.9*
CCC(Sc1nc2ccsc2c(=O)n1Cc1ccc(C(=O)O)cc1)C(=O)Nc1ccc(C)c(Cl)c1 (centres undefined) | / | -4.9% | -18.5% | -10.0% | ? | / | / | / | FEN1 inh-2=?
Cc1ccc(C(=O)CCS(=O)(=O)c2ccc(Br)cc2)cc1 | / | 0.1% | -1.1% | 1.1% | -2.5% | / | / | /
CN1CCN(C(=S)C(=O)Nc2ccc(Br)cc2)CC1 | i | -1.6% | 44.7µM* | 0.2% | ? | 3.2% | -3.8% | -25.2%
O=C1NC2c3c(Cl)sc(Cl)c3C(=O)C2O1 (centres undefined) | / | / | 2.38µM* | / | ? | 15.2µM* | -18.2% | 1.36µM* | FEN1 inh-2=?
CC(C)OCCCNC(=O)Cc1ccc(NC(=O)N2CCCCc3ccccc32)cc1 | / | / | / | 1.1% | 6.1% | / | / | /
O=C(O)CCN1C(=O)/C(=C/c2ccc(-c3nc4ccccc4s3)o2)SC1=S | i | -2.5% | ? | -5.3% | -5.9% | / | / | /
CCc1ccc(NCc2cc3cc4c(cc3n(CC(=O)Nc3ccccc3Cl)c2=O)OCO4)cc1 | / | / | / | -6.1% | 3.4% | / | / | /
O=C(Nc1c(C(=O)O)oc2ccccc12)c1ccc(C(F)(F)F)cc1 | / | / | / | -1.2% | -11.8% | / | / | /
Cc1nc(N=C(N)N)nc2ccccc12 | 20.7% | -0.5% | 45.2% | 85.6% | ? | / | / | / | FEN1 inh-2=47.8*
Cc1ccc(NC(=O)c2ccccc2)cc1 | -2.4% | -4.0% | 0.8% | 0.0% | 0.8% | / | / | /
CCOC(=O)c1sc(NC(=O)c2cc(-c3ccc(F)cc3)on2)c(C(=O)OCC)c1C | / | / | / | -5.9% | 0.5% | / | / | /
CCC(=O)N1CCc2cc(Br)cc(S(=O)(=O)CCC(=O)N3CCN(c4ccccc4OC)CC3)c21 | / | / | / | -2.9% | 17.2% | / | / | /
CSc1nc(SCCO)c2sc3nc(-c4ccco4)c4c(c3c2n1)CC(C)(C)OC4 | 12.6µM* | ? | 50.1µM* | 12.6µM* | -0.6% | 7.64µM* | 15.2µM* | 2.15µM*
Cc1ccn2c(=O)cc(COc3cccc(NC(=O)Nc4cccc(Cl)c4C)c3)nc2c1 | / | / | / | -6.4% | -6.9% | / | / | /
COC(=O)c1ccccc1NC(=O)Cn1cc(S(=O)(=O)Cc2ccccc2F)c2ccccc21 | / | / | / | -7.0% | 1.4% | / | / | /
O=C(Nc1ccc2nc(SCC(=O)N3CCCc4ccccc43)sc2c1)c1ccccc1 | / | / | / | -8.3% | ? | / | / | /
COC(=O)c1ccc(CCc2cc(O)c(Br)cc2O)cc1 | / | / | 25.1µM* | / | 8.0% | -27.4% | -10.9% | ?
CC(C)(C)n1ncc2c(=O)n(Cc3c(Cl)ccc(Cl)c3Cl)cnc21 | / | -1.8% | / | / | -4.7% | / | / | /
NS(=O)(=O)c1ccc(N=Nc2c[nH]c(=O)c(O)c2)cc1 | -17.6% | ? | ? | -14.9% | ? | / | / | / | FEN1 inh-2=?
SMILES | RECQ1 inh | APE1 inh | WRN helicase inh-1 | BLM helicase inh-1 | FEN1 inh-1 | WRN helicase inh-2 | TO DNA binding | BLM helicase inh-2 | others
N#Cc1c([N+](=O)[O-])cc([N+](=O)[O-])cc1S(=O)(=O)Cc1ccccc1 | / | -6.9% | 11.2µM* | / | 79.4µM* | -24.4% | ? | -23.8%
N#C/C(=C\c1ccc(O)c(O)c1)C(=O)Nc1cccc2ncccc12 | / | 2.99µM* | 14.1µM* | 12.6µM* | 44.7µM* | 4.29µM* | 12.1µM* | 1.71µM* | FEN1 inh-2=?
O=C(Cn1c2ccccc2c(=O)c2ccccc21)N/N=C/c1cc([N+](=O)[O-])ccc1N1CCCCCC1 | -5.2% | -3.7% | 10.6µM* | ? | -20.0% | 6.07µM* | 19.4% | 1.08µM*
c1nc(NCCCN2CCCCC2)c2cc(-c3ccc4c(c3)OCO4)ccc2n1 | / | / | / | / | / | / | / | / | FEN1 inh-2=33.8*
CC(C)(C)n1ncc2c(=O)n(Cc3ccc(C#N)c(F)c3)cnc21 | / | -8.6% | / | / | -2.6% | / | / | /
O=C(O)CC(C(=O)O)N1C(=O)/C(=C/C=C/c2ccco2)SC1=S (centres undefined) | 3.98µM* | 1µM* | 10µM* | 107.2% | ? | 3.83µM* | 3.83µM* | 4.82µM* | FEN1 inh-2=10.7*
O=[N+]([O-])c1c(NCCCO)cc(Sc2nc3ccccc3s2)c2nonc12 | -3.8% | -6.9% | 18.9µM* | 4.4% | 39.8µM* | ? | -15.1% | ?
CCOC(=O)CNC(=O)N1CCN(S(=O)(=O)c2ccc3c(ccn3C)c2)CC1 | / | / | / | 0.6% | 8.0% | / | / | /
CCOC(=O)c1cnc2c(ccc3ccccc32)c1NCCCN(C)C | / | -30.7% | 5.4% | 110.3% | 50.1µM* | / | / | / | FEN1 inh-2=37.9*
O=C(O)CC(C(=O)O)N1C(=O)/C(=C/c2ccc(-c3nc4ccccc4s3)o2)SC1=S (centres undefined) | ? | 3.2% | 28.2µM* | 36.1% | 35.5µM* | 21.5µM* | 150.9% | -13.9% | FEN1 inh-2=60.1*
CN[C@H](CC(C)C)C(=O)N[C@H]1C(=O)N[C@@H](CC(N)=O)C(=O)N[C@H]2C(=O)N[C@H]3C(=O)N[C@H](C(=O)N[C@@H](C(=O)O)c4cc(O)cc(O)c4-c4cc3ccc4O)[C@H](O)c3ccc(c(Cl)c3)Oc3cc2cc(c3O[C@@H]2O[C@H](CO)[C@@H](O)[C@H](O)[C@H]2O[C@H]2C[C@](C)(N)C(O)[C@H](C)O2)Oc2ccc(cc2Cl)[C@H]1O (some centres undefined) | / | 19.0%[21 µM] | / | / | / | / | / | /
CC1CCCN(Cc2c(O)ccc3c2O/C(=C\c2ccco2)C3=O)C1 (centres undefined) | -7.1% | -1.0% | 35.5µM* | -5.5% | ? | -9.0% | 330.8% | -26.8%
